Assay in all cases: NCI-60 one-dose screen, 48 h (100 = growth as untreated, 0 = no growth, -100 = all killed)
For assay [1], the system named is HCT-15 colon. The conditions noted are these: 10 µM unless noted.
Assay [2] deals with HT29 colon. Particulars: 10 µM unless noted.
Assay [3] deals with SNB-75 CNS. The conditions noted are these: 10 µM unless noted.
The test system of assay [4] is SNB-19 CNS. Particulars: 10 µM unless noted.
Assay [5] relates to U251 CNS. Particulars: 10 µM unless noted.
Assay [6] has as its system PC-3 prostate. The conditions noted are these: 10 µM unless noted.
The test system of assay [7] is SK-MEL-5 melanoma. Particulars: 10 µM unless noted.
In assay [8] the test system is LOX IMVI melanoma. The conditions noted are these: 10 µM.
Assay [9] deals with SK-MEL-28 melanoma. The conditions noted are these: 10 µM unless noted.
Assay [10] relates to UACC-62 melanoma. Particulars: 10 µM unless noted.

The panel holds about 83,000 compounds, 20% with a hit somewhere; the sample as a whole holds those more often.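 Step 1: grow cells in 96-well plates. Step 2: add test compound at a single concentration. Step 3: incubate 48 h. Step 4: record percent growth.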 Unmarked numbers belong to inactive results. Activity calls are given as the source filed them. The calls were made as follows: active = growth percent below 10; inactive = the rest.

With `c1ccc(-c2cc3cc4ccccc4cn3c2)cc1`, the growth in assay [1] is 100%; in assay [2], 105%; in [3], 89.9%; in assay [4], 92.3%; in assay [5], 82.4%; in [6], 78.9%. Moreover, the growth in [7] is 80.6%; in assay [8] it was 86%; in assay [9] it was 98.5%.

As to `CN=C(N)N/N=C(\c1ccccc1)c1ccc(Br)cc1`, the growth in [1] was 12.4%; in assay [2], -7.67% (active); in assay [3], 9.3% (active); in assay [4] it was 62.2%; in [5] it was -9.13% (active); in [6] it was 12.6%. The growth in assay [10] is 33.8%; in [8] it was 0.411% (active); in assay [9], 48%.

Consider `Oc1ccc2c(c1)CCc1ccccc1-2`, for which the growth in assay [1] is 92.6%; in [2] it was 95%; in assay [3], 56.1%; in assay [4] it was 102%; in assay [5], 95.9%; in assay [6], 99.2%. In addition, the growth is 97.8% in assay [7], 104% in assay [10], 107% in assay [8] and 105% in [9].

As for `CC1CC(C)(C)OB(OC(C)CC(C)(C)OB2OC(C)CC(C)(C)O2)O1` (stereo unspecified), the growth in assay [1] is 104%; in assay [2], 99.2%; in assay [3] it was 115%; in assay [4] it was 104%; in assay [5], 94.2%; in assay [6] it was 97.5%. The growth in [7] is 101%; in assay [10], 106%; in assay [8] it was 93.7%; in [9], 104%.

In the case of `Oc1ccc(Cl)cc1C(c1cc(Cl)ccc1O)C(Cl)(Cl)Cl`, the growth in assay [1] is 3.95% (active); in assay [2] it was 4.03% (active); in assay [3] it was 4.39% (active); in assay [4], 24%; in assay [5], 11.8%; in assay [6], 6.26% (active). For the same molecule, the figures for the growth in assay [7], in assay [8] and in [9] were 29.1%, -62.8% (active) and 38.8%, respectively.

Take `OC(Cc1cc(CC(O)(C(F)(F)F)C(F)(F)F)nc(CC(O)(C(F)(F)F)C(F)(F)F)c1)(C(F)(F)F)C(F)(F)F`: the growth in assay [1] was 9.46% (active); in assay [2] it was -12.1% (active); in assay [3] it was -8.76% (active); in [4], 16%; in assay [5], -60.2% (active); in assay [6], 4.38% (active). Besides, the figures for the growth in [10], in [8] and in assay [9] were -10.6% (active), 0.881% (active) and 26.5%, respectively.

For the molecule `CCOC(=O)c1cc(CC)sc1NC(=O)CC(C)=O`, the growth in assay [1] is 19.9%; in [2], 47.8%; in [3], 44.8%; in assay [4], 29.8%; in [5], 34.7%; in assay [6] it was 36.2%. Further, the values for the growth in assay [7], in [10] and in assay [9] were 54.3%, 60.4% and 96.7%, respectively.

With `COC(=O)c1cc([N+](=O)[O-])cc([N+](=O)[O-])c1Cl`, the growth in assay [1] is -4.09% (active); in assay [2], -85.2% (active); in assay [3], 90.4%; in [4], 104%; in [5], 9.52% (active); in assay [6], 97%. Moreover, the growth is 107% in assay [7], 90.6% in assay [10], 57.7% in [8] and 108% in [9].

As to `CC(C)N=C(N)/N=C(\N)Nc1ccc2ccc3ccccc3c2c1`, the growth in assay [1] is -91.5% (active); in assay [2] it was -84.4% (active); in assay [3], -20.7% (active); in assay [4] it was -92.6% (active); in [5], -67.9% (active); in assay [6], -7.75% (active). In addition, the growth is -98.1% (active) in assay [7], -75.6% (active) in assay [10] and -78.2% (active) in assay [9].

In the case of `CC1=CC(=NC(=O)CBr)C=C/C1=N\S(=O)(=O)c1ccccc1`, the growth in assay [1] is 36.6%; in assay [2], 39.9%; in [3], 67.6%; in [4] it was 98.2%; in [5], 67.3%; in [6], 77.5%. Moreover, the growth in assay [7] is 57.1%; in assay [10], 66.7%; in assay [8] it was 9.2% (active); in assay [9] it was 73.1%.

On to `O=C1/C(=C\c2ccc([N+](=O)[O-])cc2)CS(=O)(=O)C/C1=C/c1ccc([N+](=O)[O-])cc1`, for which the growth in assay [1] was -86.7% (active); in [2], -57.7% (active); in [3], -89.6% (active); in assay [4] it was -96.3% (active); in [5], -86.6% (active); in [6], -81.6% (active). The growth is -90.7% (active) in [10] and -82.8% (active) in assay [8].

For `O=[N+]([O-])C=C(c1ccccc1)c1ccccc1`, the growth in [1] was 42.7%; in [2], 91.7%; in assay [3], 59.4%; in assay [4] it was 85.5%; in assay [5], 80.1%; in assay [6], 76.5%. Besides, the growth in [7] is 88.3%; in [10], 56.9%; in assay [9], 90.4%.

`CCOc1ccc(C(CN2CCOCC2)C(C)=O)cc1OC` (stereo unspecified): the growth in assay [1] was 54.2%; in assay [2] it was 107%; in assay [3], 85.9%; in [4], 103%; in assay [5] it was 95.9%; in [6], 101%. In addition, the growth in assay [7] is 93.6%; in assay [10], 93.6%; in assay [8], 68.9%; in assay [9], 102%.

For the molecule `CCCCCCCCCCCC[n+]1ccc(CCCCCCCCC)cc1`, the growth in assay [1] is -48% (active); in assay [2], -84% (active); in assay [3], -70% (active); in assay [4], -74.5% (active); in [5], -94.6% (active); in assay [6], -51.6% (active). In addition, the growth in assay [7] is -96.8% (active); in [10], -76.9% (active); in [8] it was -94.6% (active); in [9] it was -70.9% (active).

The values above are taken from PubChem BioAssay (NCI).
